An excerpt weighted towards active compounds, which were near 0.81% of everything screened.
SRC2 inh = human SRC2 (NCOA2) inhibition. AID 651957. HEK293 GAL4-SRC2 luciferase reporter, luminescence. Q15596. inhibition, % at 9 µM. actives 0.17% (n = 370,000);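 active = inhibition above the mean inhibition of all tested compounds plus 3 SD, set per campaign, cut at about 52% in these data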;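 also: 0% = DMSO treated cells and 100% = cells given Gossypol at 36 µM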
Target sequence (Q15596 whole entry, looked up, the tested form may be a part): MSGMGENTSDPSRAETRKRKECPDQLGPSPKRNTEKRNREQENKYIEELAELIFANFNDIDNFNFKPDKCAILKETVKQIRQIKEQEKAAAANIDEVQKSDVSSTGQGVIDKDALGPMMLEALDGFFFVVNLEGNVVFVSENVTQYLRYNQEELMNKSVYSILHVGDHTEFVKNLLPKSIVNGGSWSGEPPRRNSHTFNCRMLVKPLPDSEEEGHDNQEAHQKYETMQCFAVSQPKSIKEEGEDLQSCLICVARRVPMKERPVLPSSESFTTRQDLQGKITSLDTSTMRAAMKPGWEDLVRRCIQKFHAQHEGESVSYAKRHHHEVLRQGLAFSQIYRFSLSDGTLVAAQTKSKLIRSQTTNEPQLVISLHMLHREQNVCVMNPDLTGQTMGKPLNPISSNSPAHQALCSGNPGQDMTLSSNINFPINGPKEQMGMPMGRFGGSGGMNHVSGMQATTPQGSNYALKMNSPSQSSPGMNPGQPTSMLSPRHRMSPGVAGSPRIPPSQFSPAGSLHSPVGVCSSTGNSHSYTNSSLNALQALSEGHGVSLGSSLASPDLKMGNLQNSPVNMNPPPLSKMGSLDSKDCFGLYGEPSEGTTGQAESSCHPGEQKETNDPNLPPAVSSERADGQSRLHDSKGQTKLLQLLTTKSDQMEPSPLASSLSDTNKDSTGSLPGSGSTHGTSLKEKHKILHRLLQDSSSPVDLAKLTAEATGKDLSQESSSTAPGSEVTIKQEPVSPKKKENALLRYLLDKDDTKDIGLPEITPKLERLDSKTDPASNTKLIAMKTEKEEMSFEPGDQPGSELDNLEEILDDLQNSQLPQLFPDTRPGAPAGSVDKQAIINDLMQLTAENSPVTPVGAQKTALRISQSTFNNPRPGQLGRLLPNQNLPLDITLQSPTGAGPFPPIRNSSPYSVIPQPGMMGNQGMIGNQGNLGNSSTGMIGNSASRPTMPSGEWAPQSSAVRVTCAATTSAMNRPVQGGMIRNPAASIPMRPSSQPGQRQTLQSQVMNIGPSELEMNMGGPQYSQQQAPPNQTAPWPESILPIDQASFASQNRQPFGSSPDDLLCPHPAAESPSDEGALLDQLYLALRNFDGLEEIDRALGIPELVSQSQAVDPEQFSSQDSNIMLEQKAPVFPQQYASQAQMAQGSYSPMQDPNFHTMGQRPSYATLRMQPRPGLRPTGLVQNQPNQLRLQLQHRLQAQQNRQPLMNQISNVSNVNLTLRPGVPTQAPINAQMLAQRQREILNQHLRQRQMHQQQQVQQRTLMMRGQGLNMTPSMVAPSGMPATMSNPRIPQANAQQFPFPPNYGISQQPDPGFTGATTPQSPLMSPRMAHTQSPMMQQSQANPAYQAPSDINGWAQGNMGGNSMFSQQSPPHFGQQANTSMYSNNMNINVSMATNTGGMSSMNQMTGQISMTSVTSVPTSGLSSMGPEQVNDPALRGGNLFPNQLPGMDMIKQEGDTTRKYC
NCOA3 inh = human NCOA3 inhibition. Q9Y6Q9. HEK293 GAL4-SRC3 luciferase reporter, luminescence. inhibition, % at 3.6 µM. actives 0.17% (n = 360,000). AID 588352;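 active = inhibition above a per-campaign cutoff, the mean of all compounds plus 3 SD, cut at about 60% in these data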;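 also: 0% = DMSO-treated cells and 100% = gossypol-treated cells at 36 µM; higher means less SRC3-driven luciferase light from the GAL4 reporter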
LRH-1 inv ag = inverse agonists of human LRH-1 (NR5A2); O00482; HEK293T StAR-luciferase reporter, LRH-1 transfected, 24 h; inhibition, % at 3.6 µM; actives 0.13% (n = 360,000); AID 602396;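 active = inhibition above the mean inhibition of all tested compounds plus 3 SD, cut at about 73% in these data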;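 also: 0% = DMSO wells and 100% = reporter-only cells lacking LRH-1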
NR2F2 inh = blocks human COUP-TFII nuclear receptor; P24468; HEK293T NGFI-A luciferase reporter, luminescence; inhibition, % at 8.6 µM; actives 0.7% (n = 370,000); AID 686940;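 active = inhibition above a per-plate cutoff, mean inhibition of test wells between control levels plus 3 SD, cut at about 38% in these data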;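 also: cells cotransfected with COUP-TFII expression vector driving the NGFI-A reporter; 0% = median of COUP-TF2 test wells and 100% = reporter-only cells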
SRC1 inh = human NCOA1 inhibition | actives 0.12% (n = 360,000) | Q15788 | HEK293 GAL4-SRC1 luciferase reporter, luminescence | AID 588354 | inhibition, % at 3.6 µM;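 active = inhibition above the campaign mean plus 3 SD, with each screening campaign given its own cutoff, cut at about 60% in these data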;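 also: 0% = DMSO treated cells and 100% = gossypol at 36 µM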
Gal4-VP16 ctr = inhibits VP16 reporter, flagging COUP-TFII antagonist hits | AID 687007 | shares compounds with NR2F2 inh | actives 25% (n = 2,500) | inhibition, % at 8.5 µM | HEK293 Gal4-VP16 luciferase reporter, luminescence; in the data active = inhibition above about 13%
COUP-TFII conf = confirmation of human COUP-TFII (NR2F2) inhibitors. inhibition, % at 8.5 µM. HEK293 NGFI-A luciferase reporter, luminescence. shares compounds with NR2F2 inh. actives 45% (n = 2,500). AID 687008;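 active = mean inhibition over three repeats above a set limit taken from the earlier primary screen, cut at about 38% in these data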;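 also: 100% = cells given the luciferase reporter alone without the COUP-TF2 vector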
Starred values were filed as active, the others as inactive.

How did COc1ccc2c(c1)c(=O)oc1cc(OCC(=O)N3CCc4ccccc4C3)ccc12 do in these assays?
SRC2 inh: -9.1; NCOA3 inh: -9.8; LRH-1 inv ag: 5.1; NR2F2 inh: -4.3; SRC1 inh: -10.5

What do the screens show for `O=C(CNc1cccc(S(=O)(=O)N2CCCC2)c1)Nc1ccc(C(F)(F)F)cc1`?
SRC2 inh: 14.9; NCOA3 inh: 15.0; LRH-1 inv ag: 13.9; NR2F2 inh: 40.4*; SRC1 inh: -7.2; Gal4-VP16 ctr: 5.6; COUP-TFII conf: 28.7

How did COc1cccc(NS(=O)(=O)c2ccc3c(c2)CCN3C(C)=O)c1 do in these assays?
SRC2 inh: 28.4; NCOA3 inh: 31.2; LRH-1 inv ag: 32.5; NR2F2 inh: 36.5; SRC1 inh: 2.1

Results for CC1CN(c2nc3ccccc3nc2SCC(=O)N2CCN(S(=O)(=O)c3ccccc3)CC2)CC(C)O1 (stereo not drawn) ?
SRC2 inh: 11.9; NR2F2 inh: 42.7*; Gal4-VP16 ctr: 3.0; COUP-TFII conf: 9.6

What do the screens show for `CCN1CCN(S(=O)(=O)c2cc(OCC(=O)NC3CCCCC3)c(C)cc2Cl)CC1`?
SRC2 inh: 6.2; NCOA3 inh: 30.2; LRH-1 inv ag: 27.0; NR2F2 inh: 45.7*; SRC1 inh: 32.6; Gal4-VP16 ctr: 9.1; COUP-TFII conf: 36.6

Results for CC1(C(=O)Nc2ccc3nc[nH]c3c2)CCN1C(=O)c1ccccc1CCc1ccccc1 (stereo not drawn) ?
SRC2 inh: -15.2; NCOA3 inh: -3.8; LRH-1 inv ag: -13.2; NR2F2 inh: -9.1; SRC1 inh: 4.9

How did O=S1(=O)CC(N2CCN(CCO)CC2)CN1C1CCCCC1 (stereo not drawn) do in these assays?
SRC2 inh: 9.7; NCOA3 inh: -8.0; LRH-1 inv ag: 1.4; NR2F2 inh: 2.8; SRC1 inh: -3.1

What do the screens show for `O=C1C(C2=NC(c3ccccn3)C3C(=O)N(c4ccccc4)C(=O)C23)=C(O)c2ccccc21` (stereo not drawn)?
SRC2 inh: -41.3; NCOA3 inh: 8.8; LRH-1 inv ag: -0.4; NR2F2 inh: -11.2; SRC1 inh: -5.2

What do the screens show for `Oc1c(C(Nc2cccc(C(F)(F)F)c2)c2cccnc2)ccc2cccnc12` (stereo not drawn)?
SRC2 inh: 12.1; NCOA3 inh: 24.8; LRH-1 inv ag: -9.6; NR2F2 inh: 17.0; SRC1 inh: 1.2

What do the screens show for `Cc1cc(C)nc(/N=C(\N)Nc2ccc(OCc3ccccc3)cc2)n1`?
SRC2 inh: 1.6; NCOA3 inh: 19.8; LRH-1 inv ag: 33.7; NR2F2 inh: 47.0*; SRC1 inh: -14.4; Gal4-VP16 ctr: 3.7; COUP-TFII conf: 27.1

How did CSc1cccc(NS(=O)(=O)c2ccc3c(c2)CCN3C(C)=O)c1 do in these assays?
SRC2 inh: 23.7; NCOA3 inh: 22.7; LRH-1 inv ag: 9.0; NR2F2 inh: 45.3*; SRC1 inh: 19.1; Gal4-VP16 ctr: 6.1; COUP-TFII conf: 48.1*

What do the screens show for `Cn1c(Cc2cccs2)nnc1SCC(=O)Nc1ccc2cn[nH]c2c1`?
SRC2 inh: 10.8; NR2F2 inh: 41.8*; Gal4-VP16 ctr: -13.3; COUP-TFII conf: 5.4

Results for C#CCN1CC(COCCCC)Oc2cccc(Oc3ccc(C(C)(C)C)c(C)c3)c2S1(=O)=O (stereo not drawn) ?
SRC2 inh: 10.2; NR2F2 inh: 4.1

How did O=C1NC(Cc2ccc(O)cc2)c2nc3ccc(Cl)cc3c(=O)n2-c2cc3ccccc3cc21 (stereo not drawn) do in these assays?
SRC2 inh: 5.4; NCOA3 inh: 8.8; LRH-1 inv ag: 12.4; NR2F2 inh: 40.6*; SRC1 inh: -32.8; Gal4-VP16 ctr: 0.4; COUP-TFII conf: 3.1

What do the screens show for `CC(C)(C)c1ccc(-n2ncc3c2CCCC3NC(=O)C2(C(N)=O)CC2)cc1` (stereo not drawn)?
SRC2 inh: 27.4; NCOA3 inh: 28.6; LRH-1 inv ag: 29.5; NR2F2 inh: 65.3*; SRC1 inh: -12.1; Gal4-VP16 ctr: -8.2; COUP-TFII conf: 59.9*

How did COc1cc(NC(=O)C2=COCCO2)c(OC)cc1Cl do in these assays?
SRC2 inh: -17.1; NCOA3 inh: 4.1; LRH-1 inv ag: -17.4; NR2F2 inh: 10.6; SRC1 inh: 0.4

Results for Cn1c(N=Nc2ccccc2)nc2ccccc21 ?
SRC2 inh: 24.9; NCOA3 inh: -25.8; LRH-1 inv ag: -62.0; NR2F2 inh: 20.2; SRC1 inh: -61.4

What do the screens show for `CCOC(=O)c1ccc[n+](CC(=O)c2ccc(NC(=O)c3ccccc3)cc2)c1`?
SRC2 inh: 3.5; NCOA3 inh: -3.7; LRH-1 inv ag: -4.8; NR2F2 inh: -21.2; SRC1 inh: 3.0

Results for CC#CC[N+](C)(C)CCCCCCCCCCCC ?
SRC2 inh: 2.1; NCOA3 inh: 34.3; LRH-1 inv ag: 54.7; NR2F2 inh: 44.1*; SRC1 inh: 32.8; Gal4-VP16 ctr: 7.2; COUP-TFII conf: 26.8

Results for Cn1nc(C(C)(C)C)cc1C(=O)NCC1CCN(C(=O)C(=O)c2cc3ccccc3o2)CC1 ?
SRC2 inh: -8.8; NR2F2 inh: 40.5*; Gal4-VP16 ctr: -3.3; COUP-TFII conf: 10.8

Results for Cn1nc(C(C)(C)C)cc1C(=O)N1CCCCC1c1cc(C(=O)Nc2ccc(F)c(Cl)c2)no1 (stereo not drawn) ?
SRC2 inh: -25.3; NCOA3 inh: 26.8; LRH-1 inv ag: 14.9; NR2F2 inh: 41.0*; SRC1 inh: 14.4; Gal4-VP16 ctr: 2.8; COUP-TFII conf: 13.4

What do the screens show for `CC(=O)C1=C(C)N2CCN=C2S1`?
SRC2 inh: 8.4; NCOA3 inh: 10.0; LRH-1 inv ag: -6.4; NR2F2 inh: -12.9; SRC1 inh: -5.8

What do the screens show for `OCc1nc2ccccc2n1Cc1ccc(Cl)cc1`?
SRC2 inh: 5.5; NCOA3 inh: -3.9; LRH-1 inv ag: 20.0; NR2F2 inh: 9.5; SRC1 inh: 14.3

Results for COc1cc(C)ccc1C(=O)N1CCC(Oc2cccnc2)CC1 ?
SRC2 inh: 0.9; NR2F2 inh: 29.6

How did N/C(=N\OC(=O)c1cccc2ccccc12)c1ccccn1 do in these assays?
SRC2 inh: -44.3; NCOA3 inh: -54.9; LRH-1 inv ag: -86.6; NR2F2 inh: -49.0; SRC1 inh: -92.7

How did C#CC[N+](C)(C)CCCCCCCCCC do in these assays?
SRC2 inh: 33.0; NCOA3 inh: 40.8; LRH-1 inv ag: 26.1; NR2F2 inh: 46.7*; SRC1 inh: 40.9; Gal4-VP16 ctr: -2.3; COUP-TFII conf: 17.9

Results for CCn1c(SCc2ccc(Cl)cc2Cl)nc2nc3c(cc2c1=O)CCCC3 ?
SRC2 inh: 14.8; NCOA3 inh: 4.2; LRH-1 inv ag: -20.1; NR2F2 inh: -6.8; SRC1 inh: -8.1

Results for C/C(=N\NC(=O)C1CCCC1)c1ccc(Cl)cc1Cl ?
SRC2 inh: 2.2; NCOA3 inh: 11.2; LRH-1 inv ag: 12.8; NR2F2 inh: -11.3; SRC1 inh: 6.0
